# From PubChem BioAssay (NCATS)
# Inconclusive results are not listed. Where a call stands in place of a potency, no number is given. Activity calls are given as the source filed them. Calls come from the whole dose curve; as a rule, active = well fitted curve in the direction sought with a large enough effect; inconclusive = small, poorly fitted or top-dose-only effect, or another doubt; inactive = no such curve, though single readings can be large; an effect the other way counts as inactive or inconclusive.
# Target: Cytochrome P450 3A4 (Homo sapiens) (UniProt P08684)
# Sequence (P08684 whole entry, looked up): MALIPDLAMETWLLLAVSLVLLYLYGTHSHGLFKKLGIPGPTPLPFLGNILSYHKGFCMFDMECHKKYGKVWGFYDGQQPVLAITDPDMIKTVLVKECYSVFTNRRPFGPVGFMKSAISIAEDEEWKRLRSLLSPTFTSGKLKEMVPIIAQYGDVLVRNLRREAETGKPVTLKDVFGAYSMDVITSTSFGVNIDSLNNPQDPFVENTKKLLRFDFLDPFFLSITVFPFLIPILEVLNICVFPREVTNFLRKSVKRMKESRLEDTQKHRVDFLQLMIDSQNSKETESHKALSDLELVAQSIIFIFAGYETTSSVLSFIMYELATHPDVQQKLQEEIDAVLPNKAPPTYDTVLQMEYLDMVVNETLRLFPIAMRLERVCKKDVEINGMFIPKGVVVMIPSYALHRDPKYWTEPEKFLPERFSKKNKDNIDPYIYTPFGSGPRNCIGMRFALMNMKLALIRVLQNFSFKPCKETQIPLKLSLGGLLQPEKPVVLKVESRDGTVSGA
# Test: qHTS Assay for Inhibitors and Substrates of Cytochrome P450 3A4 (AID 884); note: nearly all actives have a fitted effect of over 50% in size
# Conditions: recombinant CYP3A4, Luciferin-PPXE luminescence; series mostly up to 57.1 µM
# Outline: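 20 nM human CYP3A4 with 25 uM Luciferin-PPXE (at KM) in 200 mM KPO4, preincubated 10 min with compound; NADPH regeneration started a 60 min RT reaction. Luciferin detected by luminescence, normalized to 57 uM ketoconazole as full inhibition.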
row,SMILES,Potency
1,CC(C)N(C(=O)CCl)c1ccccc1,inactive
2,CC1=CC(=O)c2c(O)cccc2C1=O,inactive
3,CC1(C)S[C@H]2[C@@H](N)C(=O)N2[C@H]1C(=O)O,inactive
4,C/C=C1/C[C@@H](C)[C@](O)(CO)C(=O)OCC2=CCN3CC[C@@H](OC1=O)C23 (some centres not stated),inactive
5,O=C(NC(=O)c1c(F)cccc1F)Nc1ccc(Cl)cc1,inactive

# Target: Alpha-galactosidase (Coffea arabica) (UniProt Q42656)
# Sequence (Q42656 whole entry, looked up): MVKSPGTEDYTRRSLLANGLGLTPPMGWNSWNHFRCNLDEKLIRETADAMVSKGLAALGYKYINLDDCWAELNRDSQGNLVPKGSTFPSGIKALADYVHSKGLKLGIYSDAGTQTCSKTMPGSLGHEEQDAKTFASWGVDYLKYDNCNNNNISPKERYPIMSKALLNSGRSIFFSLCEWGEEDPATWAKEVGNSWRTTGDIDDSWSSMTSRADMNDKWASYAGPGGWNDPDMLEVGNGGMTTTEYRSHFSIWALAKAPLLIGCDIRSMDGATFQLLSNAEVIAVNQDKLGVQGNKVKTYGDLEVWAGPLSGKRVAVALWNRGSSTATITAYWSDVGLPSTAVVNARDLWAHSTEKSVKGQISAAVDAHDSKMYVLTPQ
# Test: Counterscreen for Glucocerebrosidase Inhibitors: qHTS Assay for Coffee Bean alpha-Galactosidase at pH 4.5 (AID 957)
# Conditions: purified coffee bean alpha-galactosidase, fluorogenic substrate; series mostly up to 76.9 µM
# Outline: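 Coffee bean alpha-galactosidase 2 nM, substrate 4-MU-alpha-Gal 80 uM, pH 4.5 citrate/Tween-20, 20 min RT. Cpd titration 0.7 nM–77 uM. Stop pH 10, fluorescence 365/440 nm; Hill-equation AC50.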
row,SMILES,outcome
1,COC1=C(OC)C(=O)c2ccccc2C1=O,inactive
2,CC(C)(C)c1cc(/C=C(\C#N)C(N)=S)cc(C(C)(C)C)c1O,inactive
3,c1cnc2c(c1)ccc1cccnc12,inactive
4,CCCCCCCC/C=C\CCCCCCCC(=O)NCCc1ccc(O)c(O)c1,inactive
5,COc1ccccc1N1CCN(CCCCNS(=O)(=O)c2cccc3c(N(C)C)cccc23)CC1,inactive
6,NC(N)=NC(=O)c1nc(Cl)c(N2CCCCCC2)nc1N,inactive

# Target: Alpha-galactosidase (Coffea arabica) (UniProt Q42656)
# Test: Counterscreen for Glucocerebrosidase Inhibitors: qHTS Assay for Coffee Bean alpha-Galactosidase at pH 5.9 (AID 998)
# Conditions: coffee bean alpha-galactosidase enzyme assay; series mostly up to 76.9 µM
# Outline: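 Compounds were titrated from 0.7 nM to 77 uM against green coffee bean alpha-galactosidase (2 nM) using 80 uM fluorogenic 4-methylumbelliferyl substrate. After 20 min at room temperature, reactions were stopped at pH 10 and read by fluorescence.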
row,SMILES,outcome
1,CCN(c1nc(N)c(C(=O)N=C(N)N)nc1Cl)C(C)C,inactive
2,COC1=C(OC)C(=O)c2ccccc2C1=O,inactive
3,CC(C)(C)c1cc(/C=C(\C#N)C(N)=S)cc(C(C)(C)C)c1O,inactive
4,c1cnc2c(c1)ccc1cccnc12,inactive
5,CCCCCCCC/C=C\CCCCCCCC(=O)NCCc1ccc(O)c(O)c1,inactive
6,COc1ccccc1N1CCN(CCCCNS(=O)(=O)c2cccc3c(N(C)C)cccc23)CC1,inactive
7,NC(N)=NC(=O)c1nc(Cl)c(N2CCCCCC2)nc1N,inactive

# System: not listed separately
# Test: Inducers of the Endoplasmic Reticulum Stress Response (ERSR) in human glioma: Validation (AID 504836)
# Conditions: human glioma cells, ER stress response reporter; series mostly up to 38.3 µM
# Outline: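 ERSR induction read as luciferase luminescence (Bright-Glo, 10 min at room temperature) in stably transfected human U87-MG glioma cells exposed to compounds for 16 h, using GRP78 as sensor.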
row,SMILES,outcome
1,O=C1c2ccccc2C(=O)c2c(NCCc3ccc(O)cc3)ccc(NCCc3ccc(O)cc3)c21,inactive
2,CCN(c1nc(N)c(C(=O)N=C(N)N)nc1Cl)C(C)C,inactive
3,COC1=C(OC)C(=O)c2ccccc2C1=O,inactive
4,CC(C)(C)c1cc(/C=C(\C#N)C(N)=S)cc(C(C)(C)C)c1O,inactive
5,NS(=O)(=O)C#Cc1ccccc1,inactive
6,c1cnc2c(c1)ccc1cccnc12,inactive
7,CCCCCCCC/C=C\CCCCCCCC(=O)NCCc1ccc(O)c(O)c1,inactive
8,C=C1C(=O)O[C@@H]2[C@H]3O[C@]3(C)CCC=C(C)CC[C@@H]12,inactive
9,COc1ccccc1N1CCN(CCCCNS(=O)(=O)c2cccc3c(N(C)C)cccc23)CC1,inactive
10,NC(N)=NC(=O)c1nc(Cl)c(N2CCCCCC2)nc1N,inactive
11,C=CCc1cccc(C=NNC(=O)CN2CCN(Cc3ccccc3)CC2)c1O,inactive

# Target: Ubiquitin carboxyl-terminal hydrolase 1 (Homo sapiens) (UniProt O94782)
# Sequence (O94782 whole entry, looked up): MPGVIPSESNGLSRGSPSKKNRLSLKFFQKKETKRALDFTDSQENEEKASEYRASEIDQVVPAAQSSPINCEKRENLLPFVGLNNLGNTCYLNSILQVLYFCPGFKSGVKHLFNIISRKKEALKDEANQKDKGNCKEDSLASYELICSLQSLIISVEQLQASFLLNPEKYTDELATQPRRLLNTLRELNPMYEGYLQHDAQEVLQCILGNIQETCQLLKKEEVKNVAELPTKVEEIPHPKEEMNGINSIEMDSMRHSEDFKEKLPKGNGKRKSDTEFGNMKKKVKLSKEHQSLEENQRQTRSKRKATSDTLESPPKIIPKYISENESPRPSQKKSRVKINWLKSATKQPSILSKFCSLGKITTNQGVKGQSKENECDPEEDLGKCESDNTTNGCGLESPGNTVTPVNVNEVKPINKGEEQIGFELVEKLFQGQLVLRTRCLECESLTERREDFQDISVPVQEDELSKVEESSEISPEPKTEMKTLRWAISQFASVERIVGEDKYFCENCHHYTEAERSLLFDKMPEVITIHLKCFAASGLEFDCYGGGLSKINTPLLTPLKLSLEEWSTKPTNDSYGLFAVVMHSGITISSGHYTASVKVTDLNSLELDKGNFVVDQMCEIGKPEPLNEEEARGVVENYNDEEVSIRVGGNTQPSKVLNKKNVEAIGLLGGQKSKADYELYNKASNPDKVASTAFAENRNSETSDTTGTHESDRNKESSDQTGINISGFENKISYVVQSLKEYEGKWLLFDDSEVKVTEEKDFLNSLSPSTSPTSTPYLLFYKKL
# Test: Inhibitors of USP1/UAF1: Pilot qHTS (AID 504865); note: nearly all actives have a fitted effect of over 35% in size; note: potency is the fitted concentration of half-maximal effect
# Conditions: purified USP1/UAF1, Ub-rhodamine cleavage fluorescence; series mostly up to 114 µM
# Outline: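 Enzyme-free wells gave the negative control, while test wells held 1nM USP1/UAF1 preincubated with compound for 15 min at room temperature. Ub-Rho at 150nM final started the reaction, and fluorescence at 480/540 nm was recorded kinetically.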
row,SMILES,Potency
1,CC[C@@H]1CN2CCc3cc(OC)c(OC)cc3[C@H]2C[C@@H]1C[C@H]1NCCc2cc(OC)c(OC)cc21,inactive
2,CC[C@@H]1CN2CCc3cc(OC)c(OC)cc3[C@@H]2C[C@@H]1C[C@H]1NCCc2cc(OC)c(OC)cc21,inactive
3,C[C@]12CCC3C(CC[C@]4(O)C[C@@H](O)CC[C@]34C=O)[C@@]1(O)CC[C@@H]2C1=CC(=O)OC1 (some centres not stated),inactive
4,CC(=O)OC1C([N+]2(C)CCCCC2)C[C@H]2C3CC[C@H]4C[C@H](OC(C)=O)C([N+]5(C)CCCCC5)CC4(C)C3CCC12C (some centres not stated),inactive
5,Cc1cc2nc3c(=O)[nH]c(=O)nc-3n(C[C@H](O)[C@H](O)[C@H](O)COP(=O)(O)OP(=O)(O)OC[C@H]3O[C@@H](n4cnc5c(N)ncnc54)[C@H](O)[C@@H]3O)c2cc1C,50.1 µM (active)
6,CC(C)N(C(=O)CCl)c1ccccc1,inactive
7,COc1ccc2c(c1)CCC1[C@@H]2CCC2(C)[C@@H](NCCCCCCN3C(=O)C=CC3=O)CC[C@@H]12 (some centres not stated),inactive
8,CC(C)n1c(/C=C\[C@@H](O)C[C@@H](O)CC(=O)O)c(-c2ccc(F)cc2)c2ccccc21,inactive
9,CN1C[C@@H](C(=O)N[C@@]2(C)O[C@]3(O)C4CCCN4C(=O)[C@@H](Cc4ccccc4)N3C2=O)C=C2c3cccc4[nH]cc(c34)C[C@@H]21 (some centres not stated),50.1 µM (active)
10,CNC(C)C1CC[C@H](N)[C@@H](OC2C(N)C[C@H](N)[C@@H](OC3OC[C@](C)(O)C(NC)[C@H]3O)C2O)O1 (some centres not stated),inactive
11,CN[C@@H](CC(C)C)C(=O)N[C@@H]1C(=O)N[C@H](CC(N)=O)C(=O)N[C@@H]2C(=O)N[C@H]3C(=O)N[C@H](C(=O)N[C@H](C(=O)O)c4cc(O)cc(O)c4-c4cc3ccc4O)[C@H](O)c3ccc(c(Cl)c3)Oc3cc2cc(c3O[C@H]2O[C@@H](CO)[C@@H](O)[C@@H](O)[C@@H]2O[C@@H]2C[C@](C)(N)[C@H](O)[C@H](C)O2)Oc2ccc(cc2Cl)[C@@H]1O,inactive
12,CC1=CC(=O)c2c(O)cccc2C1=O,17.8 µM (active)
13,CN1[C@@H]2CC(OC(=O)[C@@H](CO)c3ccccc3)C[C@@H]1[C@H]1O[C@H]12 (some centres not stated),inactive
14,CC1(C)S[C@H]2[C@@H](N)C(=O)N2[C@H]1C(=O)O,inactive
15,CC(=O)N1CCN(c2ccc(OC[C@@H]3CO[C@@](Cn4ccnc4)(c4ccc(Cl)cc4Cl)O3)cc2)CC1,inactive
16,C/C=C1/C[C@@H](C)[C@](O)(CO)C(=O)OCC2=CCN3CC[C@@H](OC1=O)C23 (some centres not stated),inactive
17,CC(=O)OC1CCC2(C)C3=C(CCC2C1(C)C)[C@@]1(C)CCC(C(C)CCC=C(C)C)[C@@]1(C)CC3 (some centres not stated),inactive
18,C[C@]12CC[C@@H]3c4ccc(O)cc4C[C@@H](CCCCCCCCCS(=O)CCCC(F)(F)C(F)(F)F)C3[C@@H]1CC[C@@H]2O (some centres not stated),inactive
19,NCCCCC(NC(CCc1ccccc1)C(=O)O)C(=O)N1CCCC1C(=O)O (configuration not stated),inactive
20,CC[N+](C)(CC)CCC[n+]1c(-c2ccccc2)c2cc(N)ccc2c2ccc(N)cc21,7.94 µM (active)
21,C[N+]12CCC(CC1)[C@@H](OC(=O)C(O)(c1ccccc1)c1ccccc1)C2,inactive
22,NCC1O[C@@H](O[C@H]2C(O)C(O[C@@H]3C(O[C@H]4OC(CO)C(O)C(O)C4N)C(N)CC(N)[C@H]3O)O[C@@H]2CO)C(N)C(O)C1O (some centres not stated),inactive
23,NC[C@@H]1O[C@H](OC2[C@@H](CO)O[C@@H](OC3[C@H](O)[C@H](N)C[C@H](N)[C@H]3OC3O[C@H](CO)[C@@H](O)[C@H](O)[C@@H]3N)[C@H]2O)C(N)[C@H](O)[C@@H]1O (some centres not stated),inactive
24,O=C(NC(=O)c1c(F)cccc1F)Nc1ccc(Cl)cc1,inactive
25,CC1CC(Cl)CCC1C(=O)OC(C)(C)C (configuration not stated),inactive
26,CC(=O)O[C@H]1C[C@H]2CC[C@@H]3[C@H]4C[C@@H]([N+]5(C)CCCCC5)[C@@H](OC(C)=O)[C@]4(C)CC[C@@H]3[C@@]2(C)C[C@@H]1[N+]1(C)CCCCC1,inactive
27,CC1COC2=C1C(=O)C(=O)c1c2ccc2c1CCCC2(C)C (configuration not stated),79.4 µM (active)
28,COc1cc2c(cc1OC)-c1c(OC)c(OC)c(C=O)c3c1[C@H](C2)N(C)CC3,20 µM (active)
